Measurements from PubChem BioAssay AID1159580 (chemical genetic matrix, 2015).
Screen size: about 5,500 compounds; about 2,000 (36%) were called active. Roughly 18% stayed inconclusive and do not appear here. Rule as the data show it: active = normalized growth mostly below about 0.91 (no sharp cut-off); inconclusive = no clear call, values can overlap the other calls; inactive = mostly above about 0.92. The list shows a part of the results.

Experiment: chemical genetic growth profiling, strain panel (AID 1159580);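 also: tested at 20 µM; growth read once vehicle control cultures reached saturation at 30 °C; 1 = growth at the plate median or of vehicle wells; lower values mean less growth of the strain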
Details: growth OD

Measured: normalized growth

Nc1nc2ncc(=O)[nH]c2c(=O)[nH]1
inactive: S. cerevisiae deletion strains, locus YJR075W, strain HOC1, stronger effect = lower value 1.02 | S. cerevisiae deletion strains, locus YKL009W, strain mrt4, stronger effect = lower value 0.973 | S. cerevisiae deletion strains, locus YKL068W, stronger effect = lower value 0.981 | S. cerevisiae deletion strains, locus YKL085W, strain MDH1 (second series), stronger effect = lower value 0.991 | S. cerevisiae deletion strains, locus YKL085W, strain MDH1, stronger effect = lower value 0.991 | S. cerevisiae deletion strains, locus YKL160W, strain elf1, stronger effect = lower value 0.975 | S. cerevisiae deletion strains, locus YKL190W, strain CNB1, stronger effect = lower value 0.991 | S. cerevisiae deletion strains, locus YKR001C, strain vps1, stronger effect = lower value 0.999 | S. cerevisiae deletion strains, locus YKR026C, strain gcn3, stronger effect = lower value 0.977 | S. cerevisiae deletion strains, locus YKR091W, strain srl3, stronger effect = lower value 0.979 | S. cerevisiae deletion strains, locus YLL001W, strain dnm1, stronger effect = lower value 0.946 | S. cerevisiae deletion strains, locus YLL026W, stronger effect = lower value 0.982 | S. cerevisiae deletion strains, locus YLL041C, strain sdh2, stronger effect = lower value 0.976 | S. cerevisiae deletion strains, locus YLR027C, strain aat2, stronger effect = lower value 0.984 | S. cerevisiae deletion strains, locus YLR039C, strain RIC1, stronger effect = lower value 0.997 | S. cerevisiae deletion strains, locus YLR058C, strain SHM2, stronger effect = lower value 0.996 | S. cerevisiae deletion strains, locus YLR102C, strain apc9, stronger effect = lower value 0.984 | S. cerevisiae deletion strains, locus YLR113W, strain HOG1, stronger effect = lower value 0.941 | S. cerevisiae deletion strains, locus YLR221C, strain rsa3, stronger effect = lower value 0.977 | S. cerevisiae deletion strains, locus YLR258W, strain gsy2, stronger effect = lower value 0.982 | S. cerevisiae deletion strains, locus YLR262C, strain YPT6 (second series), stronger effect = lower value 0.986 | S. cerevisiae deletion strains, locus YLR262C, strain YPT6, stronger effect = lower value 0.994 | S. cerevisiae deletion strains, locus YLR268W, strain sec22, stronger effect = lower value 1.01 | S. cerevisiae deletion strains, locus YLR320W, strain mms22, stronger effect = lower value 0.972 | S. cerevisiae deletion strains, locus YLR330W, strain CHS5, stronger effect = lower value 0.992 | S. cerevisiae deletion strains, locus YLR342W, strain FKS1 (second series), stronger effect = lower value 0.997 | S. cerevisiae deletion strains, locus YLR342W, strain FKS1, stronger effect = lower value 0.987 | S. cerevisiae deletion strains, locus YLR357W, strain rsc2, stronger effect = lower value 0.967 | S. cerevisiae deletion strains, locus YLR370C, strain arc18, stronger effect = lower value 0.965 | S. cerevisiae deletion strains, locus YLR371W, strain rom2, stronger effect = lower value 0.976 | S. cerevisiae deletion strains, locus YLR384C, strain iki3, stronger effect = lower value 0.968 | S. cerevisiae deletion strains, locus YLR418C, strain cdc73, stronger effect = lower value 1.05 | S. cerevisiae deletion strains, locus YML016C, strain PPZ1, stronger effect = lower value 1 | S. cerevisiae deletion strains, locus YML032C, strain rad52, stronger effect = lower value 0.967 | S. cerevisiae deletion strains, locus YML120C, strain ndi1, stronger effect = lower value 0.972 | S. cerevisiae deletion strains, locus YML124C, strain tub3, stronger effect = lower value 0.998 | S. cerevisiae deletion strains, locus YMR058W, strain fet3, stronger effect = lower value 0.988 | S. cerevisiae deletion strains, locus YMR078C, strain ctf18, stronger effect = lower value 0.979 | S. cerevisiae deletion strains, locus YMR125W, strain sto1, stronger effect = lower value 0.969 | S. cerevisiae deletion strains, locus YMR129W, stronger effect = lower value 0.972 | S. cerevisiae deletion strains, locus YMR205C, strain PFK2, stronger effect = lower value 0.967 | S. cerevisiae deletion strains, locus YMR223W, strain ubp8, stronger effect = lower value 0.989 | S. cerevisiae deletion strains, locus YMR231W, strain pep5, stronger effect = lower value 0.979 | S. cerevisiae deletion strains, locus YMR263W, strain SAP30, stronger effect = lower value 1.01 | S. cerevisiae deletion strains, locus YMR307W, strain GAS1, stronger effect = lower value 1 | S. cerevisiae deletion strains, locus YNL067W, strain RPL9B, stronger effect = lower value 1.03 | S. cerevisiae deletion strains, locus YNL071W, strain lat1, stronger effect = lower value 0.984 | S. cerevisiae deletion strains, locus YNL128W, strain TEP1, stronger effect = lower value 1.03 | S. cerevisiae deletion strains, locus YNL153C, strain GIM3, stronger effect = lower value 1.01 | S. cerevisiae deletion strains, locus YNL183C, strain NPR1, stronger effect = lower value 0.942 | S. cerevisiae deletion strains, locus YNL209W, strain ssb2, stronger effect = lower value 0.993 | S. cerevisiae deletion strains, locus YNL233W, strain BNI4, stronger effect = lower value 1.01 | S. cerevisiae deletion strains, locus YNL248C, strain rpa49, stronger effect = lower value 0.98 | S. cerevisiae deletion strains, locus YNL250W, strain rad50, stronger effect = lower value 0.987 | S. cerevisiae deletion strains, locus YNL271C, strain bni1, stronger effect = lower value 0.995 | S. cerevisiae deletion strains, locus YNL298W, strain CLA4, stronger effect = lower value 1 | S. cerevisiae deletion strains, locus YNL307C, strain MCK1, stronger effect = lower value 0.991 | S. cerevisiae deletion strains, locus YNL322C, strain KRE1 (second series), stronger effect = lower value 0.967 | S. cerevisiae deletion strains, locus YNL322C, strain KRE1, stronger effect = lower value 1.01 | S. cerevisiae deletion strains, locus YNR049C, strain mso1, stronger effect = lower value 0.973 | S. cerevisiae deletion strains, locus YNR052C, strain pop2, stronger effect = lower value 0.983 | S. cerevisiae deletion strains, locus YOL006C, strain TOP1, stronger effect = lower value 1.11 | S. cerevisiae deletion strains, locus YOL012C, strain htz1 0.879 | S. cerevisiae deletion strains, locus YOL147C, strain pex11, stronger effect = lower value 0.978 | S. cerevisiae deletion strains, locus YOR001W, strain rrp6, stronger effect = lower value 0.986 | S. cerevisiae deletion strains, locus YOR061W, strain CKA2, stronger effect = lower value 1.01 | S. cerevisiae deletion strains, locus YOR069W, strain VPS5, stronger effect = lower value 1 | S. cerevisiae deletion strains, locus YOR070C, strain gyp1, stronger effect = lower value 0.983 | S. cerevisiae deletion strains, locus YOR080W, strain dia2, stronger effect = lower value 0.978 | S. cerevisiae deletion strains, locus YOR083W, strain WHI5, stronger effect = lower value 0.966 | S. cerevisiae deletion strains, locus YOR106W, strain vam3, stronger effect = lower value 0.988 | S. cerevisiae deletion strains, locus YOR136W, strain idh2, stronger effect = lower value 0.987 | S. cerevisiae deletion strains, locus YOR144C, strain elg1, stronger effect = lower value 0.989 | S. cerevisiae deletion strains, locus YOR184W, strain ser1, stronger effect = lower value 0.968 | S. cerevisiae deletion strains, locus YOR231W, strain MKK1, stronger effect = lower value 0.938 | S. cerevisiae deletion strains, locus YOR265W, strain rbl2, stronger effect = lower value 0.981 | S. cerevisiae deletion strains, locus YOR270C, strain vph1, stronger effect = lower value 0.951 | S. cerevisiae deletion strains, locus YOR290C, strain snf2, stronger effect = lower value 0.911 | S. cerevisiae deletion strains, locus YOR316C, strain cot1, stronger effect = lower value 0.985 | S. cerevisiae deletion strains, locus YPL051W, strain arl3, stronger effect = lower value 0.984 | S. cerevisiae deletion strains, locus YPL055C, strain LGE1, stronger effect = lower value 1.02 | S. cerevisiae deletion strains, locus YPL078C, strain atp4, stronger effect = lower value 0.97 | S. cerevisiae deletion strains, locus YPL106C, strain sse1, stronger effect = lower value 0.948 | S. cerevisiae deletion strains, locus YPL240C, strain hsp82, stronger effect = lower value 0.984 | S. cerevisiae deletion strains, locus YPL241C, strain CIN2, stronger effect = lower value 0.994 | S. cerevisiae deletion strains, locus YPL256C, strain CLN2, stronger effect = lower value 0.963 | S. cerevisiae deletion strains, locus YPR119W, strain clb2, stronger effect = lower value 0.974 | S. cerevisiae deletion strains, locus YPR141C, strain kar3, stronger effect = lower value 0.975 | S. cerevisiae deletion strains, locus YPR163C, strain tif3, stronger effect = lower value 0.988 | S. cerevisiae deletion strains, locus YPR167C, strain met16, stronger effect = lower value 1 | S. cerevisiae deletion strains, strain wtn01, stronger effect = lower value 0.994 | S. cerevisiae strains, strain wild type, stronger effect = lower value 1
